# Unmarked numbers belong to inactive results. Activity calls are given as the source filed them. Rule as the data show it, unless noted: active = inhibition above about 44%; inactive = the rest.
# Target: Nuclear receptor subfamily 5 group A member 2 (Homo sapiens) (UniProt O00482)
# Test: NR5A2 activity suppression in reporter cells – cell-based, luminescence, confirmation (AID 651613; in the data active = inhibition above about 42%;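 also: HEK293T cells co-transfected with LRH-1 and StAR promoter luciferase reporter; 0% = vehicle wells and 100% = parental cells lacking receptor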)
# Conditions: cell-based LRH-1 luciferase reporter, inverse agonism; at 3.6 µM; active compounds read high
# Sequence of Nuclear receptor subfamily 5 group A member 2 (Homo sapiens) (O00482 whole entry, looked up): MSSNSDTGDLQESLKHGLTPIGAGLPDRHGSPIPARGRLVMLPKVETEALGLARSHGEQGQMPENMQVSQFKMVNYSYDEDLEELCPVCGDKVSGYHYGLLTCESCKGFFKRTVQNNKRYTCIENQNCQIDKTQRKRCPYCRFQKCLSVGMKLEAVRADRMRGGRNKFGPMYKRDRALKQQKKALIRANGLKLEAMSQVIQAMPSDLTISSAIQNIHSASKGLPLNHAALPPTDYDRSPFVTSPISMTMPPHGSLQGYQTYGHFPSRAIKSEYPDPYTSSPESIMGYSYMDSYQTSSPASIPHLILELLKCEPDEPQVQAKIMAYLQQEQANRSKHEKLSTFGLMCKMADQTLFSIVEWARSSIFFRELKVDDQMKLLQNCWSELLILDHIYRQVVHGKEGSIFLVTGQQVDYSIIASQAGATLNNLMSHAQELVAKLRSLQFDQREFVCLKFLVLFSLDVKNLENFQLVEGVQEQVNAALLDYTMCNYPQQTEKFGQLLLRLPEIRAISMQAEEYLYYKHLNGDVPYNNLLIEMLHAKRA
row,SMILES,inhibition
1,Cc1cc(-c2nn3c(-c4ccccc4)nnc3s2)c2ccccc2n1,38.6%
2,O=C(CSc1nncc(=O)[nH]1)Nc1cccc([N+](=O)[O-])c1,57.3% (active)
3,COc1ccc(Cc2c(-c3cccc(Cl)c3)nc3cc(C)c(Br)c(C)n23)c(C)c1,41.3% (active)
4,CCOc1ccc(NC(=O)CN2CCN(C3c4ccccc4-c4ccccc43)CC2)cc1,66.5% (active)
5,CC(=O)N[C@@H](Cc1c[nH]c2ccccc12)C(=O)OCC(=O)Nc1ccc2c(c1)OCO2,53.1% (active)
6,CCN(CC)S(=O)(=O)c1ccc(N2CCCC2)c(NC(=O)c2ccc([N+](=O)[O-])o2)c1,55.4% (active)
7,COc1cccc(C(=O)N/N=C2/SCC(=O)N2CCc2ccc(OC)c(OC)c2)c1,31.3%
8,COc1ccccc1NC(=O)CN1CCN(CC(=O)Nc2ccc3c(c2)OCO3)CC1,54.4% (active)
9,CCN1C(=O)c2cccc3c(S(=O)(=O)Nc4ccccc4O)ccc1c23,34.1%
10,O=C(CCl)NCCN1C(=O)S/C(=C\c2cccnc2)C1=O,55.9% (active)
11,COc1ccc(CCNC(=O)c2ccccc2NC(=O)CN2CCN(c3ccccc3O)CC2)cc1,48% (active)
12,CC(C)NC(=O)N1Cc2cc(C(=O)NC3CCCCC3)nc(-c3cccc(-c4cccnc4)c3)c2[C@@H]1CCO,62.6% (active)
13,CCC(C)Nc1nc(-c2cccc(OC)c2O)nc2ccccc12 (stereo not given),52.4% (active)
14,CC(CCc1ccccc1)NC(=O)COc1ccc(S(=O)(=O)N2CCOCC2)cc1[N+](=O)[O-] (stereo not given),35.2%
15,COc1ccc(CCNC(=O)CN2C(=O)C3(OCCCO3)c3ccccc32)cc1OC,45.7% (active)
16,CC(=O)Nc1ccc(NC(=O)COC(=O)c2c(C)nn(-c3ccccc3)c2C)cc1,51.6% (active)
17,CCCOc1ccc(N)cc1N,21.4%
18,C=CC(=O)Nc1cccc(Oc2ncnc3[nH]cc(-c4cnc5ccccc5c4)c23)c1,67.9% (active)
19,CC1CCCC(C)N1C(=O)COC(=O)CCC1CCCC1 (stereo not given),51.2% (active)
20,COc1cccc(C2c3cc4c(cc3OC(N3CCOCC3)C2C)OCO4)c1O (stereo not given),51.8% (active)

row,SMILES,inhibition
1,O=C(Nc1ccccc1C(=O)NCCCn1ccnc1)c1ccccc1,53.6% (active)
2,O=C(Nc1ccc2[nH]c(=O)[nH]c2c1)c1ccc([N+](=O)[O-])o1,65.1% (active)
3,O=C(CSc1nc2ccc(F)cc2c(=O)n1-c1ccccc1)Nc1ccc2c(c1)CCC2,43.3% (active)
4,Cc1cc(=O)oc2c(C)c(OCC(=O)NC3CC(C)(C)NC(C)(C)C3)ccc12,48% (active)
5,O=C(COC(=O)C1CCCCC1)NCCc1ccccc1,50.9% (active)
6,O=C(NCc1ccc2c(c1)OCO2)c1cc([N+](=O)[O-])ccc1N1CCCCC1,36.2%
7,COc1ccc(OC)c(C2C3=C(COC3=O)Nc3cc4c(cc32)OCO4)c1 (stereo not given),27.6%
8,O=C1CCN(CCCN2CCC(=O)N(Cc3ccccc3)C2=S)C(=S)N1Cc1ccccc1,27.2%
9,O=C(COC(=O)c1ccc(S(=O)(=O)N2CCCC2)cc1)Nc1ccc(N2CCOCC2)cc1,48.5% (active)
10,S=C(Nc1cccnc1)Nc1cccc2cnccc12,17.3%
11,COc1ccc(CCNC(=O)CSc2nc3[nH]c(=O)cc(O)c3s2)cc1,60.7% (active)
12,O=C1CCc2cc(OCCCCc3nnnn3C3CCCCC3)ccc2N1,54% (active)
13,CN(C)S(=O)(=O)c1cccc(CSCc2cccc(S(=O)(=O)N(C)C)c2)c1,59% (active)
14,COc1cccc2c1C1COC3C4CC(C(=O)O)C(C(C2)N13)N4C (stereo not given),45.4% (active)
15,COc1ccc(CCNC(=O)CSc2nnc(CNC(=O)c3cccs3)o2)cc1OC,56.7% (active)
16,CCOc1ccc(C(C)=O)cc1COC(=O)c1cc([N+](=O)[O-])ccc1N1CCOCC1,58.2% (active)
17,Cc1ccc(C2CC(C(F)(F)F)n3nc(C(=O)NCc4ccco4)cc3N2)cc1 (stereo not given),44.1% (active)
18,COc1cc(OC)cc(-c2oc3cccnc3c2C#CCCO)c1,60.8% (active)
19,COc1ccc(/C=N/n2c(SC)nnc2-c2ccccc2)c(OC)c1OC,41.2% (active)
20,COc1ccc(CCNC(=O)CSc2nc3[nH]ncc3c(=O)n2-c2ccccc2Br)cc1OC,57.3% (active)

# Target: Steroidogenic factor 1 (Homo sapiens) (UniProt Q13285)
# Test: inverse agonism at SF1 nuclear receptor – cell-based, luminescence, high throughput, counter-screen for LRH-1 inverse agonist project (AID 651614);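 also: cells cotransfected with StAR promoter reporter and SF1 expression vector; 0% = vehicle on cells with receptor and 100% = vehicle on cells lacking receptor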
# Conditions: cell-based SF1 luciferase reporter, at 3.6 µM, active compounds read high
# Sequence of Steroidogenic factor 1 (Homo sapiens) (Q13285 whole entry, looked up): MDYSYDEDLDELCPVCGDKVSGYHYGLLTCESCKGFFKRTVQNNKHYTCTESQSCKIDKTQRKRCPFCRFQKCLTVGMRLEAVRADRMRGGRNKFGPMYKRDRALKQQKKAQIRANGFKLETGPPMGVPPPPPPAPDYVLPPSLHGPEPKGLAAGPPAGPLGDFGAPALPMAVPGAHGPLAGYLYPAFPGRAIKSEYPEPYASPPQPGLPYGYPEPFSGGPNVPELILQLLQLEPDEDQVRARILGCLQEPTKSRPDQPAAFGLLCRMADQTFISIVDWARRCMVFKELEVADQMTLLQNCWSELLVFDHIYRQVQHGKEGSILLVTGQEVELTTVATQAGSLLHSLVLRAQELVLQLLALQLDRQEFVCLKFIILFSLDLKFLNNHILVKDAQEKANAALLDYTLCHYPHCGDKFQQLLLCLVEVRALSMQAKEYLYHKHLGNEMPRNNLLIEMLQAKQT
row,SMILES,inhibition
1,Cc1cc(-c2nn3c(-c4ccccc4)nnc3s2)c2ccccc2n1,22.6%
2,O=C(CSc1nncc(=O)[nH]1)Nc1cccc([N+](=O)[O-])c1,53.2% (active)
3,COc1ccc(Cc2c(-c3cccc(Cl)c3)nc3cc(C)c(Br)c(C)n23)c(C)c1,36.9%
4,CCOc1ccc(NC(=O)CN2CCN(C3c4ccccc4-c4ccccc43)CC2)cc1,60.1% (active)
5,CC(=O)N[C@@H](Cc1c[nH]c2ccccc12)C(=O)OCC(=O)Nc1ccc2c(c1)OCO2,56.8% (active)
6,CCN(CC)S(=O)(=O)c1ccc(N2CCCC2)c(NC(=O)c2ccc([N+](=O)[O-])o2)c1,56.6% (active)
7,COc1cccc(C(=O)N/N=C2/SCC(=O)N2CCc2ccc(OC)c(OC)c2)c1,36.8%
8,COc1ccccc1NC(=O)CN1CCN(CC(=O)Nc2ccc3c(c2)OCO3)CC1,50.7% (active)
9,CCN1C(=O)c2cccc3c(S(=O)(=O)Nc4ccccc4O)ccc1c23,36.2%
10,O=C(CCl)NCCN1C(=O)S/C(=C\c2cccnc2)C1=O,57.4% (active)
11,COc1ccc(CCNC(=O)c2ccccc2NC(=O)CN2CCN(c3ccccc3O)CC2)cc1,50.4% (active)
12,CC(C)NC(=O)N1Cc2cc(C(=O)NC3CCCCC3)nc(-c3cccc(-c4cccnc4)c3)c2[C@@H]1CCO,62.5% (active)
13,CCC(C)Nc1nc(-c2cccc(OC)c2O)nc2ccccc12 (stereo not given),46.3% (active)
14,CC(CCc1ccccc1)NC(=O)COc1ccc(S(=O)(=O)N2CCOCC2)cc1[N+](=O)[O-] (stereo not given),31.7%
15,COc1ccc(CCNC(=O)CN2C(=O)C3(OCCCO3)c3ccccc32)cc1OC,52.5% (active)
16,CC(=O)Nc1ccc(NC(=O)COC(=O)c2c(C)nn(-c3ccccc3)c2C)cc1,50.9% (active)
17,CCCOc1ccc(N)cc1N,27%
18,C=CC(=O)Nc1cccc(Oc2ncnc3[nH]cc(-c4cnc5ccccc5c4)c23)c1,65.6% (active)
19,CC1CCCC(C)N1C(=O)COC(=O)CCC1CCCC1 (stereo not given),52.9% (active)
20,COc1cccc(C2c3cc4c(cc3OC(N3CCOCC3)C2C)OCO4)c1O (stereo not given),45.3% (active)

row,SMILES,inhibition
1,O=C(Nc1ccccc1C(=O)NCCCn1ccnc1)c1ccccc1,42.1%
2,O=C(Nc1ccc2[nH]c(=O)[nH]c2c1)c1ccc([N+](=O)[O-])o1,65.8% (active)
3,O=C(CSc1nc2ccc(F)cc2c(=O)n1-c1ccccc1)Nc1ccc2c(c1)CCC2,47.9% (active)
4,Cc1cc(=O)oc2c(C)c(OCC(=O)NC3CC(C)(C)NC(C)(C)C3)ccc12,55% (active)
5,O=C(COC(=O)C1CCCCC1)NCCc1ccccc1,41.5%
6,O=C(NCc1ccc2c(c1)OCO2)c1cc([N+](=O)[O-])ccc1N1CCCCC1,47.6% (active)
7,COc1ccc(OC)c(C2C3=C(COC3=O)Nc3cc4c(cc32)OCO4)c1 (stereo not given),41.7%
8,O=C1CCN(CCCN2CCC(=O)N(Cc3ccccc3)C2=S)C(=S)N1Cc1ccccc1,28.5%
9,O=C(COC(=O)c1ccc(S(=O)(=O)N2CCCC2)cc1)Nc1ccc(N2CCOCC2)cc1,57.4% (active)
10,S=C(Nc1cccnc1)Nc1cccc2cnccc12,26.2%
11,COc1ccc(CCNC(=O)CSc2nc3[nH]c(=O)cc(O)c3s2)cc1,51.7% (active)
12,O=C1CCc2cc(OCCCCc3nnnn3C3CCCCC3)ccc2N1,49.8% (active)
13,CN(C)S(=O)(=O)c1cccc(CSCc2cccc(S(=O)(=O)N(C)C)c2)c1,38.9%
14,COc1cccc2c1C1COC3C4CC(C(=O)O)C(C(C2)N13)N4C (stereo not given),72.3% (active)
15,COc1ccc(CCNC(=O)CSc2nnc(CNC(=O)c3cccs3)o2)cc1OC,50% (active)
16,CCOc1ccc(C(C)=O)cc1COC(=O)c1cc([N+](=O)[O-])ccc1N1CCOCC1,55.5% (active)
17,Cc1ccc(C2CC(C(F)(F)F)n3nc(C(=O)NCc4ccco4)cc3N2)cc1 (stereo not given),44.8% (active)
18,COc1cc(OC)cc(-c2oc3cccnc3c2C#CCCO)c1,54.2% (active)
19,COc1ccc(/C=N/n2c(SC)nnc2-c2ccccc2)c(OC)c1OC,54.4% (active)
20,COc1ccc(CCNC(=O)CSc2nc3[nH]ncc3c(=O)n2-c2ccccc2Br)cc1OC,43.1% (active)
